Three compounds from PubChem BioAssay (EPA / NIEHS) can be followed below.

SMILES strings stand for the structures. Results filed as inconclusive are left out. Calls of active or inactive are those of the source. Rule for the calls, unless noted: active = hit-call score of the fitted dose curve at least 0.9, where 1 is the maximum; inconclusive = response in the unintended direction; inactive = score below 0.9.

What is called AC50 is the midpoint of the concentration-response curve, whichever way the signal moves.

Assay [1] has as its target THRA (gene 7067) (UniProt P10827). Description: TOX21_TRA_COA_Agonist_Followup_ratio: Tox21 Thyroid Hormone Receptor alpha Agonism through Coactivator Recruitment Follow-Up Assay, Ratio (AID 2283948; active = hit-call score of the fitted dose curve at least 0.9, where 1 is the maximum; inactive = score below 0.9). A digest of the protocol:
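GST-TRa LBD 2.5 nM + 0.10% BSA + cpd; add fluorescein-SRC-2 200 nM, Tb-anti-GST 2 nM. TR-FRET ex 340, em 520/495 ratio. Norm: DMSO 0%, T3 100%; gain-of-signal fit.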

Assay [2] addresses THRB (gene 7068) (UniProt P10828). Description: TOX21_TRB_BLA_Agonist_Followup_ratio: Tox21 Thyroid Hormone Receptor beta Agonism Beta-lactamase (BLA) Follow-Up Assay, Ratio (AID 2283954). A digest of the protocol:
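Human TRβ LBD–GAL4 DBD fusion in GeneBLAzer UAS-bla HEK293T cells; 11 concentrations in triplicate, 18 h at 37°C/5% CO2, T3 as agonist control. CCF4-AM substrate 2 h at room temperature; 460:530 nm ratio fitted for gain of signal versus DMSO.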

Assay [3] has the same target. As to the kind of experiment: TOX21_TRB_COA_Agonist_Followup_ratio: Tox21 Thyroid Hormone Receptor beta Agonism through Coactivator Recruitment Follow-Up Assay, Ratio (AID 2283963; active = hit-call score of the fitted dose curve at least 0.9, where 1 is the maximum; inactive = score below 0.9). The source says: TOX21_TRb_COA_Agonist_Followup is a secondary assay for specificity for the TOX21_TR_GH3_LUC_Agonist assay. The LanthaScreen TR-FRET TR coactivator assay kits were used to determine TR activity in a cell-free functional assay. A time-resolved fluorescence resonance energy transfer (TR-FRET) signal was indicative of coactivator (SRC-2) recruitment.TOX21_TRB_COA_Agonist_Followup_ratio is assay component calculated in the TOX21_TRB_COA_Agonist_Followup assay. The TR-FRET ratio of acceptor emission (ch2) to donor emission (ch1) is indicative of the resonance energy transfer to the fluorescein tag on the coactivator peptide following recruitment to the receptor.Data from the assay component TOX21_TRB_COA_Antagonist_Followup_ratio was analyzed into 1 assay endpoint. This assay endpoint, TOX21_TRB_COA_Antagonist_Followup_ratio, was analyzed in the positive analysis fitting direction relative to DMSO as the negative control and baseline of activity. Using a type of inducible reporter, gain-of-signal activity can be used to understand changes in the reporter gene as they relate to the gene THRB. Furthermore, this assay endpoint can be referred to as a primary readout, because this assay has produced multiple assay endpoints and this ratio serves a reporter gene function to understand target activity. […]

Assay [4] has as its target Retinoic acid receptor RXR-alpha (Homo sapiens) (UniProt P19793). As to the kind of experiment: TOX21_TR_RXR_BLA_Agonist_Followup_ratio: Tox21 Thyroid Hormone Receptor beta Retinoid X Receptor alpha (RXRa) Agonism Beta-lactamase (BLA) Follow-Up Assay, Ratio (AID 2283968). A digest of the protocol: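 RXRa-UAS-bla HEK293T cells, 5 h attachment at 37C/5% CO2, then 11 concentrations in triplicate for 16 h; 9-cis retinoic acid positive control. FRET-B/GCCF4-AM substrate 2 h at room temperature; 460:530 nm ratio, fitted for gain versus DMSO.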

Assay [5] can be described thus: TOX21_TR_RXR_BLA_Agonist_Followup_viability: Viability Assessment in the Tox21 Thyroid Hormone Receptor beta Retinoid X Receptor alpha (RXRa) Agonism Beta-lactamase (BLA) Follow-Up Assay (AID 2283970). A digest of the protocol: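 RXRa-UAS-bla HEK293T cells, 2,500/well in phenol red-free DMEM with 2% charcoal-stripped FBS, dosed for 16 h at 37C. Viability measured by CellTiter-Glo ATP luminescence; fitted bidirectionally against DMSO baseline, loss of signal indicating cytotoxicity.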

In assay [6] the target is THRA (gene 7067) (UniProt P10827). Description: TOX21_TRA_COA_Antagonist_Followup_ratio: Tox21 Thyroid Hormone Receptor alpha Antagonism through Coactivator Recruitment Follow-Up Assay, Ratio (AID 2283953). From the text: TOX21_TRa_COA_Antagonist_Followup is a secondary assay for specificity for the TOX21_TR_GH3_LUC_Agonist assay. The LanthaScreen TR-FRET TR coactivator assay kits were used to determine TR activity in a cell-free functional assay. A time-resolved fluorescence resonance energy transfer (TR-FRET) signal was indicative of coactivator (SRC-2) recruitment.TOX21_TRA_COA_Antagonist_Followup_ratio is assay component calculated in the TOX21_TRA_COA_Antagonist_Followup assay. The TR-FRET ratio of acceptor emission (ch2) to donor emission (ch1) is indicative of the resonance energy transfer to the fluorescein tag on the coactivator peptide following recruitment to the receptor.Data from the assay component TOX21_TRA_COA_Antagonist_Followup_ratio was analyzed into 1 assay endpoint. This assay endpoint, TOX21_TRA_COA_Antagonist_Followup_ratio, was analyzed in the positive analysis fitting direction relative to DMSO as the negative control and baseline of activity. Using a type of inducible reporter, loss-of-signal activity can be used to understand changes in the reporter gene as they relate to the gene THRA. Furthermore, this assay endpoint can be referred to as a primary readout, because this assay has produced multiple assay endpoints and this ratio serves a reporter gene function to understand target activity. […]
Chain of THRA (gene 7067) (P10827 whole entry, looked up, the tested form may be a part): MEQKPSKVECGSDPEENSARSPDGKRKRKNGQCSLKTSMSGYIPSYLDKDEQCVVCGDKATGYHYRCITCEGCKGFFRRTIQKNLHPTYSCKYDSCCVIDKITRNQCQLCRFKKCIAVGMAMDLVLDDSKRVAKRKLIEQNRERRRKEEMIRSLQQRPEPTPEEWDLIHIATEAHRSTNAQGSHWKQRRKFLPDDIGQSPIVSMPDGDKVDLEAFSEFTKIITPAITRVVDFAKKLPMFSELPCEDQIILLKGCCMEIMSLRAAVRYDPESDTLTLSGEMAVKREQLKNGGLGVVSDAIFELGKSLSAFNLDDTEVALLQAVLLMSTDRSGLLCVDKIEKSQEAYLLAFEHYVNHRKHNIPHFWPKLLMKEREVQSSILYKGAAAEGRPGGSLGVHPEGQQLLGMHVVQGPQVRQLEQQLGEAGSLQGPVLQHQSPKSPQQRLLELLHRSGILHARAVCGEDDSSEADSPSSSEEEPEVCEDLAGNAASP

Assay [7] addresses THRB (gene 7068) (UniProt P10828). Description: TOX21_TRB_BLA_Antagonist_Followup_ratio: Tox21 Thyroid Hormone Receptor beta Antagonism Beta-lactamase (BLA) Follow-Up Assay, Ratio (AID 2283958). A digest of the protocol:
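HEK293T cells with a GAL4-TRb LBD fusion and UAS-bla reporter, 3,000 cells/well in phenol red-free DMEM with 2% charcoal-stripped FBS. Exposed 18 h at 37C to 11 concentrations in triplicate; CCF4 460:530 nm ratio after 2 h, DMSO-referenced.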

The nature of assay [8]: TOX21_TRB_BLA_Antagonist_Followup_viability: Viability Assessment in the Tox21 Thyroid Hormone Receptor beta Antagonism Beta-lactamase (BLA) Follow-Up Assay (AID 2283961). A digest of the protocol: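 Viability read as CellTiter-Glo ATP luminescence (loss of signal = cytotoxicity) in the same plates as the TRβ-bla readout. TRβ-LBD/GAL4 UAS-bla HEK293T cells were exposed to compounds, 11 concentrations in triplicate, for 18 h at 37C/5% CO2.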

In assay [9] the target is THRB (gene 7068) (UniProt P10828). As to the kind of experiment: TOX21_TRB_COA_Antagonist_Followup_ratio: Tox21 Thyroid Hormone Receptor beta Antagonism through Coactivator Recruitment Follow-Up Assay, Ratio (AID 2283967). A digest of the protocol:
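Cell-free TR-FRET: GST-TRb LBD (5.0 nM) with fluorescein-SRC-2 peptide (200 nM) and Tb anti-GST antibody (2 nM), 0.10% BSA. 520:495 nm emission ratio normalized to DMSO (0%) and T3 (100%).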

For assay [10], the target named is Retinoic acid receptor RXR-alpha (Homo sapiens) (UniProt P19793). Description: TOX21_TR_RXR_BLA_Antagonist_Followup_ratio: Tox21 Thyroid Hormone Receptor beta Retinoid X Receptor alpha (RXRa) Antagonism Beta-lactamase (BLA) Follow-Up Assay, Ratio (AID 2283972). Put shortly:
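Beta-lactamase reporter readout as cleaved/uncleaved substrate ratio (460:530 nm) after 2 h substrate loading at room temperature. GAL4-RXRa bla HEK293T cells were exposed 16 h at 37C to 11-point compound series; loss of signal scored against DMSO baseline.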

Chain of THRB (gene 7068) (P10828 whole entry, looked up, the tested form may be a part): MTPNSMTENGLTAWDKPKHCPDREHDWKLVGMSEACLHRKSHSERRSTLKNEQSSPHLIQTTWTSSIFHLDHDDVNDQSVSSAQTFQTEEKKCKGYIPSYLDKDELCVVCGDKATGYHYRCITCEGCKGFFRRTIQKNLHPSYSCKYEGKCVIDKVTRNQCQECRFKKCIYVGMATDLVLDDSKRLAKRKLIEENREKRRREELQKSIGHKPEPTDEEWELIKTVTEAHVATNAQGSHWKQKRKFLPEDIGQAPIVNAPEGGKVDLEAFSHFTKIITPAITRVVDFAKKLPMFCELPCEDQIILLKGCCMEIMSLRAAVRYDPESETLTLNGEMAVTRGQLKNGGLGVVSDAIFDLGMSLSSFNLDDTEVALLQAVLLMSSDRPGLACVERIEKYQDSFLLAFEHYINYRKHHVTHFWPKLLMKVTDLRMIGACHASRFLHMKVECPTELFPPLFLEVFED
Chain of Retinoic acid receptor RXR-alpha (Homo sapiens) (P19793 whole entry, looked up, the tested form may be a part): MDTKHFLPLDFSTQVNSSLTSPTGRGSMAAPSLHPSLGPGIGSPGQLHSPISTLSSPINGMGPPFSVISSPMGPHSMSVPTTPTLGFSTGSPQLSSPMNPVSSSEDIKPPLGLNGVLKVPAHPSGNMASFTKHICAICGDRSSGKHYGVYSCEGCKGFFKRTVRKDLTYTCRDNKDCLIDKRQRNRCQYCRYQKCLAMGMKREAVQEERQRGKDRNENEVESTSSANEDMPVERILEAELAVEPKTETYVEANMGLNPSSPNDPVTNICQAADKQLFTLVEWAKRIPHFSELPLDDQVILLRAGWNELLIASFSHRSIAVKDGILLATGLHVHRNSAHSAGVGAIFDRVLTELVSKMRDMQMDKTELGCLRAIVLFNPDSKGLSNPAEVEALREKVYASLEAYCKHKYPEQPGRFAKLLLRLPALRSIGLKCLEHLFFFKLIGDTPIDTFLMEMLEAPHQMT

Consider `O=C(O)Cc1cc(I)c(Oc2cc(I)c(O)c(I)c2)c(I)c1`, for which the half-maximal activity concentration (AC50) with THRA (gene 7067) [1] was 276 nM (active); with THRB (gene 7068) [2], 24.2 nM (active); with THRB (gene 7068) [3], 246 nM (active); in assay [4] it was 31500 nM (active). In [5], the compound was called inactive.
As to `CC(C)(C)c1cc(C(C)(C)C)c(O)c(C(C)(C)C)c1`, the result (with THRA (gene 7067) [1]; with THRB (gene 7068) [2]; in the assay with THRB (gene 7068) [3]; in assay [5]) was inactive. In addition, in assay [4], the AC50 is 59600 nM (active).
As for `C#C[C@]1(O)CC[C@H]2[C@@H]3CCC4=CC(=O)CC[C@@H]4[C@H]3CC[C@@]21C`, the outcome (in the assay with THRA (gene 7067) [6]; with THRB (gene 7068) [7]; in assay [8]; with THRB (gene 7068) [9]; in [10]) was inactive.
